# Laboratory results as given in the antibiotic and cytotoxicity screens of Wong et al. (2023).
# Hit rate of the full screen: of about 39,000 compounds, about 3,300 (8.5%) were called active. The sample holds actives, similar compounds and a random draw of the others, so the mix is not that of the screen.
# System: HepG2
# Test: cytotoxicity call (relative viability < 0.9)
# Conditions: 10 µM
row,SMILES,cytotoxicity call
1,C[C@@H]1CCCCO[C@@H](CN(C)S(=O)(=O)c2ccccc2)[C@H](C)CN([C@@H](C)CO)C(=O)c2cc(NC(=O)C3CCCCC3)ccc2O1,inactive
2,C[C@H]([C@H](C)N1CC(=O)NC(=O)C1)N1CC(=O)NC(=O)C1,inactive
3,COc1ccc(S(=O)(=O)N(C)C[C@H]2Oc3ccc(NS(=O)(=O)c4cccs4)cc3C(=O)N([C@@H](C)CO)C[C@H]2C)cc1,inactive
4,O=C1CN(S(=O)(=O)Cc2ccccc2)C[C@H]2[C@H](c3ccc(C#Cc4cccc(F)c4)cc3)[C@H](CO)N12,active
5,C[C@H](CO)N1C[C@H](C)[C@@H](CN(C)CC2CCCCC2)Oc2ccc(NC(=O)Nc3ccc(F)cc3)cc2CC1=O,inactive
6,C=CCNC(=O)[C@H]1[C@@H]2C(=O)O[C@@H](c3ccccc3)[C@@H](c3ccccc3)N2[C@@H](c2ccc(O)cc2)[C@]12C(=O)N(C(=O)OCCOC)c1ccc(C#CC3(O)CCCCCC3)cc12,inactive
7,COc1ccc(S(=O)(=O)N(C)C[C@@H]2Oc3ccc(NC(=O)CCN4CCOCC4)cc3C(=O)N([C@H](C)CO)C[C@@H]2C)cc1,inactive
8,C[C@@H]1CCCCO[C@H](CN(C)C(=O)C2CCCCC2)[C@@H](C)CN([C@@H](C)CO)C(=O)c2cc(NC(=O)Nc3ccccc3)ccc2O1,active
9,C[C@H]1CCCCO[C@@H](CN(C)Cc2ccc(C(F)(F)F)cc2)[C@@H](C)CN([C@@H](C)CO)C(=O)c2cc(NS(C)(=O)=O)ccc2O1,inactive
10,COc1ccc(NC(=O)N(C)C[C@H]2OCCCC[C@@H](C)Oc3ccc(NC(=O)c4ccccc4)cc3C(=O)N([C@@H](C)CO)C[C@@H]2C)cc1,inactive
11,C/C1=C2/[N]([Co+][OH])[C@H]([C@H](CC(N)=O)[C@@]2(C)CCC(=O)NC[C@@H](C)OP(=O)(O)O[C@H]2[C@@H](O)[C@@H](n3cnc4cc(C)c(C)cc43)O[C@@H]2CO)[C@]2(C)N=C(/C(C)=C3N=C(/C=C4N=C1[C@@H](CCC(N)=O)C/4(C)C)[C@@H](CCC(N)=O)[C@]\3(C)CC(N)=O)[C@@H](CCC(N)=O)[C@]2(C)CC(N)=O,active
12,C[C@@H]1CN([C@H](C)CO)C(=O)Cc2cc(NC(=O)c3ccncc3)ccc2O[C@@H]1CN(C)Cc1ccc(Oc2ccccc2)cc1,inactive
13,Cc1noc(C)c1S(=O)(=O)N(C)C[C@H]1Oc2ccc(NC(=O)C3CC3)cc2CC(=O)N([C@H](C)CO)C[C@@H]1C,inactive
14,COc1cc2c(cc1OC)CN(C(=O)[C@@H]1[C@H]3C(=O)O[C@H](c4ccccc4)[C@H](c4ccccc4)N3[C@H](c3ccc(O)cc3)[C@@]13C(=O)Nc1ccc(C#CC4(O)CCCCCC4)cc13)CC2,inactive
15,COc1ccc(S(=O)(=O)Nc2cccc3c2O[C@@H](CN(C)Cc2ccncc2)[C@@H](C)CN([C@H](C)CO)C3=O)cc1,inactive
16,CS(=O)(=O)N1C[C@@H](O)COC[C@@H]2O[C@H](CC(=O)NCc3ccccc3)CC[C@H]21,inactive
17,O=C(Nc1ccc(-c2nc3ccc(NC(=O)c4ccc(NC(=O)c5cccc6ccccc56)cc4)cc3[nH]2)cc1)c1ccc(NC(=O)c2cccc3ccccc23)cc1,inactive
18,C[C@H](CO)N1C[C@H](C)[C@@H](CN(C)S(=O)(=O)c2ccc(F)cc2)OCCCC[C@H](C)Oc2ccc(NC(=O)Nc3ccc4c(c3)OCO4)cc2C1=O,inactive
19,C[C@@H]1CN([C@@H](C)CO)C(=O)c2cccc(NC(=O)Nc3ccc(F)cc3)c2O[C@@H]1CN(C)C(=O)Nc1cccc2ccccc12,inactive
20,CCOc1nc(N2CCOCC2)nc(N2CCOCC2)n1,inactive
21,N#Cc1ccc[nH]c1=O,inactive
22,COc1ccc(S(=O)(=O)Nc2ccc3c(c2)CC(=O)N([C@@H](C)CO)C[C@@H](C)[C@@H](CN(C)Cc2ccc(C(=O)O)cc2)O3)cc1,inactive
23,COc1ccc(NC(=O)Nc2ccc3c(c2)C(=O)N([C@H](C)CO)C[C@H](C)[C@@H](CN(C)S(=O)(=O)c2ccc(OC)cc2)OCCCC[C@@H](C)O3)cc1,inactive

row,SMILES,cytotoxicity call
1,C=CCC[C@@H](Cc1ccc(F)cc1)C(=O)OC[C@H](Cc1c[nH]c2ccccc12)NC(=O)[C@@H](CC=C)CC(=O)N[C@@H](CO)Cc1ccccc1,active
2,C[C@@H]1CCCCO[C@H](CN(C)Cc2ccc(C(F)(F)F)cc2)[C@H](C)CN([C@@H](C)CO)C(=O)c2cc(NS(=O)(=O)c3ccc(F)cc3)ccc2O1,inactive
3,C[C@@H]1CN([C@H](C)CO)C(=O)c2cccc(NS(=O)(=O)c3ccc(F)cc3)c2O[C@@H]1CN(C)S(=O)(=O)c1cccs1,inactive
4,C[C@@H]1CCCCO[C@H](CN(C)Cc2ccc(C(F)(F)F)cc2)[C@@H](C)CN([C@@H](C)CO)C(=O)c2cc(NS(=O)(=O)c3ccccc3)ccc2O1,inactive
5,CCN1CCN(C(=O)CN2C(=O)c3ccccc3S2(=O)=O)CC1,inactive
6,O=C(C[C@@H]1C[C@@H]2c3cc(NS(=O)(=O)c4ccc(F)cc4)ccc3O[C@@H]2[C@H](CO)O1)NCc1ccncc1,inactive
7,C[C@@H]1CN([C@H](C)CO)C(=O)c2c(c3ccccc3n2C)-c2ccccc2CO[C@@H]1CN(C)C(=O)Nc1ccc(F)cc1,inactive
8,C[C@@H]1CN([C@H](C)CO)C(=O)Cc2cc(NC(=O)c3ccncc3)ccc2O[C@@H]1CN(C)S(=O)(=O)c1ccc(Cl)cc1,inactive
9,CN1C(=O)c2cc(NC(=O)c3cccs3)ccc2OC[C@H]2O[C@@H](CC(=O)NCCN3CCCCC3)CC[C@@H]21,inactive
10,C[C@H](CO)N1C[C@H](C)[C@@H](CN(C)S(=O)(=O)c2ccc(Cl)cc2)Oc2ccc(NS(C)(=O)=O)cc2CC1=O,inactive
11,CO[C@H]1CN(C)C(=O)c2cc(NC(=O)NC(C)C)ccc2OC[C@H](C)N(Cc2ccc(-c3ccccn3)cc2)C[C@@H]1C,active
12,N=C(N)NCCNS(=O)(=O)c1cccc2cnccc12,active
13,C[C@H]1CN([C@@H](C)CO)C(=O)c2cccc(NC(=O)c3ccncc3)c2O[C@@H]1CN(C)Cc1ccc(C(=O)O)cc1,inactive
14,C=CCN1C(=O)[C@]2(O[C@H](CCn3cc([C@H](O)c4ccccc4)nn3)[C@@H]([Si](C)(C)c3ccc(OC)cc3)[C@@H]2C)c2cc(N3C(=O)c4cccc5cccc3c45)ccc21,inactive
15,C[C@@H]1CCCCO[C@H](CN(C)S(=O)(=O)c2ccc(Cl)cc2)[C@@H](C)CN([C@@H](C)CO)C(=O)c2cc(NS(=O)(=O)c3cccs3)ccc2O1,inactive
16,CC(C)NC(=O)Nc1ccc2c(c1)CC(=O)N([C@H](C)CO)C[C@@H](C)[C@H](CN(C)C(=O)NC1CCCCC1)O2,inactive
17,C[C@@H]1CN([C@H](C)CO)C(=O)c2cc(NS(=O)(=O)c3ccc(F)cc3)ccc2O[C@@H](C)CCCCO[C@H]1CN(C)C(=O)Nc1ccc(F)cc1,inactive
18,C[C@@H]1CN([C@H](C)CO)C(=O)c2cc(NC(=O)c3ccccc3)ccc2O[C@@H](C)CCCCO[C@@H]1CN(C)Cc1ccc(C(F)(F)F)cc1,inactive
19,C[C@@H]1CCCCO[C@@H](CN(C)S(=O)(=O)c2ccc(F)cc2)[C@@H](C)CN([C@@H](C)CO)C(=O)c2cc(NC(=O)Cc3ccccc3)ccc2O1,active
20,C[C@@H]1CN([C@H](C)CO)C(=O)Cc2cc(NC(=O)Nc3ccc(F)cc3)ccc2O[C@@H]1CN(C)S(=O)(=O)c1cn(C)cn1,inactive
21,CN1CCN(C(=O)Cn2cc(-c3ccc(C(=O)NO)cc3)nn2)CC1,inactive
22,C[C@@H]1CN([C@@H](C)CO)C(=O)c2cc(NS(C)(=O)=O)ccc2O[C@@H](C)CCCCO[C@H]1CN(C)CC1CC1,inactive
23,C[C@@H]1CCCCO[C@@H](CN(C)C(=O)C2CCCCC2)[C@@H](C)CN([C@@H](C)CO)C(=O)c2cc(NS(=O)(=O)c3ccc(F)cc3)ccc2O1,inactive

row,SMILES,cytotoxicity call
1,NC[C@H]1CCCN(C(=O)Nc2ccc(Oc3ccccc3)cc2)C1,inactive
2,O=C(N[C@@H](c1ccc(-c2ccccc2)cc1)c1cnccn1)C1CCN(Cc2ccc(Oc3ccccc3)cc2)CC1,active
3,C[C@@H]1CCCCO[C@@H](CN(C)Cc2ccc(C(F)(F)F)cc2)[C@H](C)CN([C@H](C)CO)C(=O)c2cc(NC(=O)c3ccccc3)ccc2O1,inactive
4,O=C(C[C@H]1C[C@@H]2c3cc(NC(=O)c4ccc5c(c4)OCO5)ccc3O[C@@H]2[C@H](CO)O1)NCc1ccc(Oc2ccccc2)cc1,inactive
5,C[C@H](CO)N1C[C@H](C)[C@@H](CN(C)S(=O)(=O)c2ccccc2)Oc2ccc(NS(=O)(=O)c3cn(C)cn3)cc2C1=O,inactive
6,Cc1noc(C)c1S(=O)(=O)Nc1cccc2c1O[C@@H](CN(C)S(=O)(=O)c1ccc(Cl)cc1)[C@@H](C)CN([C@@H](C)CO)C2=O,inactive
7,C[C@H](CO)N1C[C@H](C)[C@@H](CN(C)S(=O)(=O)c2cn(C)cn2)Oc2ccc(NC(=O)Cn3cnnn3)cc2CC1=O,inactive
8,CN(C)C/C=C/C(=O)Nc1ccc(C(=O)Nc2cccc(Nc3ncc(Cl)c(-c4c[nH]c5ccccc45)n3)c2)cc1,active
9,C[C@@H]1CCCCO[C@H](CN(C)C(=O)Nc2cccc3ccccc23)[C@H](C)CN([C@@H](C)CO)C(=O)c2cc(NC(=O)NC3CCCCC3)ccc2O1,active
10,CC1COC2=C1C(=O)C(=O)c1c2ccc2c1CCCC2(C)C (stereo not drawn),active
11,Cc1noc(C)c1NC(=O)N(C)C[C@@H]1Oc2ccc(NC(=O)c3ccncc3)cc2CC(=O)N([C@H](C)CO)C[C@@H]1C,inactive
12,C[C@H](CO)N1C[C@H](C)[C@H](CN(C)Cc2ccccc2)Oc2ccc(NC(=O)Nc3cccc4ccccc34)cc2CC1=O,active
13,CCCCCCCCCCCCC[N+](C)(C)Cc1ccccc1.O.[Cl-],active
14,O=C1[C@@H]2[C@H](C(=O)N1c1ccccc1)C13COC[C@H](c4ccccc4)N1C(=O)C2(C(=O)NCCc1c[nH]c2ccccc12)O3 (stereo partly drawn),inactive
15,COc1c2ccoc2c(OC)c2oc(=O)ccc12,active
16,O=C(O)c1ccc(N[C@@H]2O[C@H](CO)[C@@H](O)[C@H](O)[C@H]2O)cc1,inactive
17,Cc1noc(C)c1S(=O)(=O)N(C)C[C@@H]1OCCCC[C@H](C)Oc2ccc(NS(=O)(=O)c3cn(C)cn3)cc2C(=O)N([C@@H](C)CO)C[C@H]1C,inactive
18,C[C@@H]1CN([C@H](C)CO)C(=O)c2cc(NC(=O)CCCCCC(=O)Nc3ccccc3N)ccc2O[C@H]1CN(C)CC1CCCCC1,inactive
19,Cc1noc(C)c1NC(=O)N(C)C[C@@H]1Oc2cc(C#CCN(C)C)ccc2S(=O)(=O)N([C@@H](C)CO)C[C@@H]1C,inactive
20,COc1ccccc1C(=O)Nc1ccc2c(c1)C(=O)N(C)[C@@H]1CC[C@@H](CC(=O)NCc3ccc(Cl)c(Cl)c3)O[C@@H]1CO2,active
21,C[C@@H]1CN([C@@H](C)CO)C(=O)c2cc(NC(=O)Nc3cccc4ccccc34)ccc2O[C@H]1CN(C)Cc1ccc(-c2ccccc2)cc1,inactive
22,C[C@@H]1CN([C@@H](C)CO)C(=O)c2cc(NS(=O)(=O)c3cn(C)cn3)ccc2O[C@@H](C)CCCCO[C@H]1CN(C)C(=O)Nc1cccc2ccccc12,inactive
